In the supplement of paper PMC4840960:

The compounds below were run on E18 rat cortical neuron-glia co-culture (assay: myelination (MBP fiber length per Olig2+ nucleus), % of 1 µM DAPT response (DMSO = 0) (% of DAPT); higher = more myelination, active = 50 or more). Conditions: 5 µM; treatment time: 8 days (DIV5-DIV13).
Outline: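 Rat cortical co-cultures from E18 tissue were dissociated with papain and plated at 20,000 cells/well on 96-well plates coated with poly-d-lysine/laminin. From DIV5 to DIV13, library compounds were added at 1 or 5 µM in myelination medium. After fixation in 4 % paraformaldehyde, cultures were immunostained for MBP and Olig2 and counterstained with DAPI, and four 10X fields were analysed in each of duplicate wells. The myelination value is the length of continuous straight MBP fibers per Olig2+ nucleus, normalised so that 0.1 % DMSO is 0 and a 1 µM positive control is 100.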

myelination, inactive:
NC1CCN(c2nc3c(cc2F)c(=O)c(C(=O)O)cn3-c2ccc(F)cc2F)C1 (stereo not drawn) [Tosufloxacin] -14.4
COc1cc2c(cc1OC)C(=O)C(CC1CCN(Cc3ccccc3)CC1)C2 (stereo not drawn) [Donepezil] -26.1
CCCCN1CCCC1CNC(=O)c1cc(C#N)c2ccccc2c1OC (stereo not drawn) [Nafadotride] -20.4
NNC(=O)c1ccncc1 [Isoniazid] 0.697
O=C1c2cccc3c2[C@H](CCC3)CN1[C@@H]1CN2CCC1CC2 [Palonosetron] -11.5
C=C1/C(=C\C=C2/CCC[C@]3(C)[C@@H]([C@H](C)CCCC(C)(C)O)CC[C@@H]23)C[C@@H](O)C[C@@H]1O [Calcitriol] 6.28
CCCCNc1cc(C(=O)O)cc(S(N)(=O)=O)c1Oc1ccccc1 [Bumetanide] -11.3
CO[C@H]1/C=C/O[C@@]2(C)Oc3c(C)c(O)c4c(c3C2=O)C2=NC3(CCN(CC(C)C)CC3)NC2=C(NC(=O)/C(C)=C\C=C\[C@H](C)[C@H](O)[C@@H](C)[C@@H](O)[C@@H](C)[C@H](OC(C)=O)[C@@H]1C)C4=O [Rifabutin] -11.2
CCC(=O)NS(=O)(=O)c1ccc(-c2c(-c3ccccc3)noc2C)cc1 [Parecoxib] 1.22
CC(=O)NS(=O)(=O)c1ccc(N)cc1 [Sulfacetamide] 1.76
CCN(CC)CCNC(=O)c1ccc(N)cc1 [Procainamide] 4.78
CN1C(C(=O)Nc2ccccn2)=C(O)c2ccccc2S1(=O)=O [Piroxicam] -8.56
c1ccc2[nH]c(-c3cscn3)nc2c1 [Thiabendazole] -0.348
Nc1c2c(nc3c1CCC3)CCCC2 [Amiridine] -17.6
CC(N/C(=N\C#N)Nc1ccncc1)C(C)(C)C (stereo not drawn) [Pinacidil] -19.7
CN(C)CCc1c[nH]c2ccc(Cn3cncn3)cc12 [Rizatriptan] -20.4
C[C@H]1C[C@@H]2[C@H]([C@@H](O)C[C@@]3(C)[C@H]2CC[C@]3(O)C(=O)CO)[C@@]2(C)C=CC(=O)C=C12 [Methylprednisolone] 2.01
C/C(=C\C(=O)OCCCCCCCCC(=O)O)C[C@@H]1OC[C@H](C[C@@H]2O[C@H]2[C@@H](C)[C@H](C)O)[C@@H](O)[C@H]1O [Mupirocin] -11.7
NS(=O)(=O)c1cc(C2(O)NC(=O)c3ccccc32)ccc1Cl (stereo not drawn) [Chlorthalidone] 7.87
N=C(N)N [Guanidine] -8.57
CC(C)Cc1ccc(C(C)C(=O)O)cc1 (stereo not drawn) [Ibuprofen] -2.85
CN1CCc2cc(Cl)c(O)cc2C(c2ccccc2)C1 (stereo not drawn) -9.82
Cc1nccn1CC1CCc2c(c3ccccc3n2C)C1=O (stereo not drawn) [Ondansetron] -35.8
Nc1nc2ccc(OC(F)(F)F)cc2s1 [Riluzole] -52.5
COc1cc(C)c(/C=C/C(C)=C/C=C/C(C)=C/C(=O)O)c(C)c1C [Acitretin] 12
CCCNC(=O)NS(=O)(=O)c1ccc(Cl)cc1 [Chlorpropamide] -5.62
CC(=O)OCC(=O)[C@@]12OC3(CCCC3)O[C@@H]1C[C@H]1[C@@H]3CCC4=CC(=O)C=C[C@]4(C)[C@@]3(F)[C@@H](O)C[C@@]12C [Amcinonide] -42.6
CN(CCO)CC(O)Cn1cnc2c1c(=O)n(C)c(=O)n2C (stereo not drawn) [Jupal] -10.5
O=C(O)/C=C/c1ccc(Cn2ccnc2)cc1 [Ozagrel] -0.768
CCC(C)(C)C(=O)O[C@H]1C[C@@H](C)C=C2C=C[C@H](C)[C@H](CC[C@@H]3C[C@@H](O)CC(=O)O3)[C@H]21 [Simvastatin] 30
CC1Cc2ccccc2N1NC(=O)c1ccc(Cl)c(S(N)(=O)=O)c1 (stereo not drawn) [Indapamide] 6.67
CCN(CC)CCOC(=O)c1ccc(N)cc1 [Procaine] 23.1
CC1(C)O[C@@H]2C[C@H]3[C@@H]4CCC5=CC(=O)C=C[C@]5(C)[C@@]4(F)[C@@H](O)C[C@]3(C)[C@]2(C(=O)CO)O1 [Triamcinolone Acetonide] 19.3
